Bioassay records (PubChem)
KDM5B inhibitor – Primary screen for KDM5B Histone Demethylases FDH-coupled qHTS. Lysine-specific demethylase 5B (Homo sapiens), Q9UGL1. KDM5B demethylase, FDH-coupled NADH fluorescence (FDH is formaldehyde dehydrogenase). Potency, µM (top dose mostly 57.7 µM), actives largely listed as inhibitors. 2.6% of 220,000 active. AID 1347165, 2019; further: potency means the concentration at half of the fitted maximal effect; 0% is about no effect; nearly all actives have a fitted effect of over 70% in size
Target sequence (Q9UGL1 whole entry, looked up): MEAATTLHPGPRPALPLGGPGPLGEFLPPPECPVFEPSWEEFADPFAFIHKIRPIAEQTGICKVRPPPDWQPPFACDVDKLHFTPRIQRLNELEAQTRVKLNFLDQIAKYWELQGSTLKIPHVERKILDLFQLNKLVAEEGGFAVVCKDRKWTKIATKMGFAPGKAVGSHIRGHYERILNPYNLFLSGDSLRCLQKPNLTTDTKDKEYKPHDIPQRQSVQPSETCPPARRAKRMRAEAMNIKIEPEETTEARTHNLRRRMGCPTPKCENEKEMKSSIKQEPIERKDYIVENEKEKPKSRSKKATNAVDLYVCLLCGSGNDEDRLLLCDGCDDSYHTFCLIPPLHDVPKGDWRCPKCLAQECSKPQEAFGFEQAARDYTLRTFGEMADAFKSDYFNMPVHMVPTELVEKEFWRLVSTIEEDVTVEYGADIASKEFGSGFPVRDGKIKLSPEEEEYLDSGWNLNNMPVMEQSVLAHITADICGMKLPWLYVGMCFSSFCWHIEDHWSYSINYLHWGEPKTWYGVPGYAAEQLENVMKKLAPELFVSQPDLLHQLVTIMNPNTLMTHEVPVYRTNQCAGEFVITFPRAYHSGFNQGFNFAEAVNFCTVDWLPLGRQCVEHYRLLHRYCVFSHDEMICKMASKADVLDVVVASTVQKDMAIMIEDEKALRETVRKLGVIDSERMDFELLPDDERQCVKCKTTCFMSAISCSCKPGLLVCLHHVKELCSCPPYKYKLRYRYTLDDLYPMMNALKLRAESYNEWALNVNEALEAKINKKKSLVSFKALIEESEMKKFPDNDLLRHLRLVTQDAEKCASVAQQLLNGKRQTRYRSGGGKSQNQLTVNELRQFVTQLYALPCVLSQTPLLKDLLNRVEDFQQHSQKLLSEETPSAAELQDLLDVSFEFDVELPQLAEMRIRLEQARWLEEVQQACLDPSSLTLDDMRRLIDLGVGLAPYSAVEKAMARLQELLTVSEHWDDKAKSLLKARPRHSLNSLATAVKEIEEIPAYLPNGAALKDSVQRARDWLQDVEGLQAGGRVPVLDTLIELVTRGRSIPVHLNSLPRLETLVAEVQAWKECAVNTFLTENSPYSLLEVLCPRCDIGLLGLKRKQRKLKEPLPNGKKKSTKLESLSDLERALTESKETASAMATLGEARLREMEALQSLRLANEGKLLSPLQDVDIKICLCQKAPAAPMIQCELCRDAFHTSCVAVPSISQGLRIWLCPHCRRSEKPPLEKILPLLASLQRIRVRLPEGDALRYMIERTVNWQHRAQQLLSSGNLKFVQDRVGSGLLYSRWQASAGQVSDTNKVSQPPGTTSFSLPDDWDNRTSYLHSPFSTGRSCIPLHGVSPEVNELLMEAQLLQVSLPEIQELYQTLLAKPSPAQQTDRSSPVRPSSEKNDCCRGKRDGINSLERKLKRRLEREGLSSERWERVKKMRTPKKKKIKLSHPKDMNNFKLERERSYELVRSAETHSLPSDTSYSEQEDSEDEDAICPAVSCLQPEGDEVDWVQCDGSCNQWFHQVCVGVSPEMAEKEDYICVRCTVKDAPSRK
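Compound dilutions met 200 nM (final) KDM5BΔAP for 10 min at room temperature before substrate addition. The substrate mix held 12.5 µM H3K4me3 with cofactors 25 µM α-ketoglutarate and 50 µM Fe²⁺. NADH signal gain over 30 min defined activity.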
HEK293 viab – GF-AFC viability counterscreen for inhibitors of alpha-synuclein gene (SNCA) expression; HEK-293-SNCA-luc viability, GF-AFC fluorescence, 24 h; Potency, µM (highest dose often 57.1 µM), for inactives: at the top dose activity change, negative = cytotoxicity, actives largely listed as cytotoxic; 0.12% of 150,000 active; AID 1671193, 2021;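 further: potency means the concentration at half of the fitted maximal effect; 0% = DMSO-treated cells and -100% = medium-only wells without cells; nearly all actives have a fitted effect of over 30% in size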
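Cytotoxicity counterscreen: after 24 h compound treatment of genome-edited SNCA-luciferase HEK-293 cells, live-cell protease substrate GF-AFC read by fluorescence after 30 min; activity scaled between DMSO (0%) and medium-only (-100%), curves Hill-fitted.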
SNCA expr inh – Primary qHTS assay for inhibitors of alpha-synuclein gene (SNCA) expression. HEK-293 SNCA-luciferase knock-in, luminescence, 24 h. Potency, µM (doses to about 57.2 µM), inactives show at the highest dose activity change, negative = inhibition, most hits filed as inhibitors. 0.17% of 140,000 active. AID 1671194, 2021;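 further: potency means the concentration at half of the fitted maximal effect; plate controls were DMSO cells for no effect and cell-free wells for full effect; nearly all actives have a fitted effect of over 45% in size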
IP6K1 inh – Primary qHTS assay for small molecule inhibitors of Inositol hexaphosphate kinase 1 (IP6K1) | IP6K1 kinase, ADP-Glo luminescence, 2 h; active compounds read low | activity change, % (series mostly up to about 58 µM) | 0.81% of 140,000 active | Inositol hexakisphosphate kinase 1 (Homo sapiens), Q92551; in the data active means activity change below about -25%; further: on the % scale 0 is the no-effect control and ±100 the full control effect
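ADP-Glo luminescence measures ADP made by human IP6K1 during a 2 h RT reaction with ATP/IP6 (mix at 1.3 mM/130 uM); top library doses 57.5 and 19.1 uM final.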
Numbers without * were called inactive; i = inactive; ? = inconclusive; · = no result given; [ ] = dose if it differs, or a comment. A selection: hits, their analogues and other compounds. The true share with any hit is near 2.9%. Unless noted, the call rests on the fitted dose curve; in most records, active means well fitted curve in the direction sought with a large enough effect; inconclusive means small, poorly fitted or top-dose-only effect, or another doubt; inactive means no such curve, though single readings can be large; an effect the other way counts as inactive or inconclusive.

SMILES	KDM5B inhibitor	HEK293 viab	SNCA expr inh	IP6K1 inh
Cc1ccccc1C(=O)N[C@H]1[C@H](O)[C@H](O)C[C@@H]1c1ccc(N2CCOCC2)nc1	32µM*	1%[87.6 µM]	28%[87.6 µM]	1
O=C(NCC1(c2ccccc2)CCC1)c1n[nH]c(=O)c2ccccc12	i	·	·	·
O=C(NC1CC1)c1cc2cccnn2n1	32µM*	4%[87.6 µM]	-11%[87.6 µM]	-1
COc1ccccc1N1CCCc2ncc(C(=O)N(C)Cc3ccccc3)cc21	35µM*	-2%[87.6 µM]	-13%[87.6 µM]	-5
O=C1COc2ccc(-c3ccccc3)nc2CN1Cc1ccccc1	i	-10%[87.6 µM]	6%[87.6 µM]	-10
CN(CC1CC1)C(=O)c1cc(-c2ccccc2Cl)nc2ccccc12	i	·	·	·
CC1=C[C@@H](CN2CCN(c3cnccn3)CC2)[C@H](C(C)C)C[C@H]1Cc1nnc(-c2cccnc2)o1	32µM*	-27%	?	13
CCCCC(CC)C(=O)NCC(C)(C)CNC(=O)C(CC)CCCC (centres undefined)	i	·	·	·
Cc1ccc(Nc2ccnc(N3CCCN(C(=O)N(C)C)C3)n2)cc1	·	-6%[12.5 µM]	45%[87.6 µM]	15
CSc1ccc(NC(=O)N2CCc3nc4cc(-c5ccccc5)[nH]n4c(=O)c3C2)cc1	25µM*	9%	?	9
Cc1nc(C(=O)NC2CCN(c3ncccc3C#N)CC2)cs1	28µM*	10%	4%	8
CC1(C)[C@H]2CC[C@@H](CNC(=O)c3cccc(Br)c3)[C@@H]1C2	i	-15%[87.6 µM]	-7%[87.6 µM]	0
CC(C)c1noc(-c2cccn3c(CNC(=O)c4cccnc4)nnc23)n1	?	8%	11%	19
Cc1ccc(CCNC(=O)c2cc(-c3ccncc3)nc3ccccc23)cc1	i	·	·	·
O=c1ccc(N2CCC(NS(=O)(=O)c3ccccc3Cl)CC2)nn1CC1CC1	?	?	?	-3
CSc1cccc(NC(=O)c2cc3c(N4CCCC4)nc(C)cn3n2)c1	i	2%	20%	0
CN(c1cc(=O)c2ccnc(-c3cncnc3)c2o1)C1CCOCC1	i	5%[87.6 µM]	-19%[87.6 µM]	-16
O=C(Nc1cccn2nc(C3CCC3)nc12)c1ccc(F)cc1Cl	i	-4%	54%	19
C=C(C)C(=O)O[C@H]1C[C@@](C)(O)C2(O)CCC(C)(/C=C3/OC(=O)C(COC)=C31)O2 (some centres undefined)	·	15µM*	·	2
CN(C)C/C=C/C(=O)Nc1ccc(C(=O)Nc2cccc(Nc3ncc(Cl)c(-c4c[nH]c5ccccc45)n3)c2)cc1	·	?	0.17µM*	-3
COc1ccc(-c2ccc3nnc(CNC(=O)C(C)Oc4ccccc4)n3n2)cc1 (centres undefined)	32µM*	4%	-6%	-9
CCOC(=O)[C@@H]1CN(C(=O)OCC)[C@H]2c3ccc(OC)cc3O[C@@H]12	·	·	·	1
CN1CCN(CCCNc2nccc(-c3ccccn3)n2)CC1	28µM*	-3%	11%	-10
Cc1nn2c(c1-c1ccccc1-c1ccccc1)N(Cc1ccccc1)CCC2	32µM*	?	?	-2
COc1ccc(N(Cc2ccccc2)C(=O)c2nc(S(C)(=O)=O)ncc2Cl)cc1	?	6.3µM*	?	-26*
SMILES	KDM5B inhibitor	HEK293 viab	SNCA expr inh	IP6K1 inh
COc1ccc(OCC2(C)COc3ccc(C(=O)NCCc4ccccc4)cc3N2)cc1 (centres undefined)	32µM*	-4%[87.6 µM]	-26%[87.6 µM]	4
CN(c1ccccc1)c1cc(=O)c2ccnc(N3CCOCC3)c2o1	i	-6%[87.6 µM]	20%[87.6 µM]	-21
O=c1[nH]c2cc3c(cc2cc1CN1CC[C@H](O)C1)OCO3	28µM*	3%	7%	10
CCC1(O)CCCN(C(=O)c2coc(COc3ccc4ccc(OC)cc4c3)n2)C1 (centres undefined)	i	-9%	?	-2
O=C(NCc1ccccn1)c1ccc2c(c1)n(Cc1cccc(F)c1)c(=O)c1ccnn12	25µM*	11%	16%	4
Cn1ccc(NC(=O)C2(C)CN(Cc3ccccc3)Cc3ccc(N4CCOCC4)nc32)n1 (centres undefined)	11µM*	-13%	-14%	22
CCc1ccc(/C=C(\C#N)C(=O)Nc2sc(C(=O)N(C)C)c(C)c2C#N)s1	i	·	·	·
CCCn1nnnc1CN1CCC(C(=O)c2ccc3c(c2)OCCO3)CC1	i	·	·	·
COc1cccc(C(=O)N[C@H]2[C@H](O)[C@H](O)C[C@@H]2c2ccc(N3CCOCC3)nc2)c1	35µM*	4%[87.6 µM]	24%[87.6 µM]	-6
Cc1nc(-c2ccccc2)n(Cc2nc(-c3ccc(OC(C)C)cc3)oc2C)c(=O)c1CCO	?	-2%	-5%	-2
Cc1cc(OCCn2c(CNC=O)nc3ccccc32)ccc1Cl	i	·	·	·
O=C1N[C@H](CC(=O)N2CCN(c3ccccn3)CC2)C(=O)Nc2ccccc21	28µM*	10%	-11%	-2
CC(C)Cc1nc2nccc(-c3ccncc3)n2n1	28µM*	-4%	11%	-13
c1cncc(-c2cc(-c3cccc4cc[nH]c34)cn3cncc23)c1	35µM*	-8%[87.6 µM]	-11%[87.6 µM]	-15
CCN(CC)CCOc1ccc(Nc2ncc3cc(-c4c(Cl)cccc4Cl)c(=O)n(C)c3n2)cc1	·	?	3µM*	·
O=C(C1Cn2cccc2C(=O)N1Cc1ccccc1)N1CCN(c2ncccn2)CC1 (centres undefined)	18µM*	19%	2%	12
Cn1ccc2c(-c3cc(NCCO)nc(N)n3)ccnc21	28µM*	5%	112%	38
O=C1Nc2ccc(-c3ccc4c(c3)OCO4)cc2C(=O)N2C[C@@H](NS(=O)(=O)c3ccc(F)cc3)C[C@@H]12	32µM*	-4%	11%	-13
COc1ncccc1-c1ccnc(-c2nnc(C)n2Cc2ccccc2)c1	28µM*	-4%[87.6 µM]	23%[87.6 µM]	-1
COc1cccc(CN2CCCC3(COc4ccccc4C(=O)N3)C2)c1 (centres undefined)	35µM*	6%[87.6 µM]	-10%[87.6 µM]	18
Cc1nn2c(c1-c1ccnn1C(C)C)N(Cc1ccc(C(=O)O)s1)CCC2	25µM*	?	?	1
Cc1noc(-c2ccc3c(c2)OCO3)c1C(=O)NCCCc1ccccc1	25µM*	-5%	-7%	-2
c1cc(-c2ccnc3nc(CCC4CCCC4)nn23)ccn1	28µM*	2%	-16%	-3
CCCn1cc2c3c(cccc31)CN(C(=O)Cc1ccc(OC)cc1)CC2	?	-13%	-28%	10
